# From the supplement of paper PMC10105736
# ± gives the standard deviation of the averaged measurements.
# B1: Tpst (protein)
# chain: MRLPYRNKKVTLWVLFGIIVITMFLFKFTELRPTCLFKVDAANELSSQMVRVEKYLTDDNQRVYSYNREMPLIFIGGVPRSGTTLMRAMLDAHPDVRCGQETRVIPRILQLRSHWLKSEKESLRLQEAGITKEVMNSAIAQFCLEIIAKHGEPAPRLCNKDPLTLKMGSYVIELFPNAKFLFMVRDGRATVHSIISRKVTITGFDLSSYRQCMQKWNHAIEVMHEQCRDIGKDRCMMVYYEQLVLHPEEWMRKILKFLDVPWNDAVLHHEEFINKPNGVPLSKVERSSDQVIKPVNLEAMSKWVGQIPGDVVRDMADIAPMLSVLGYDPYANPPDYGKPDAWVQDNTSKLKANRMLWESKAKQVLQMSSSEDDNTNTIINNSNNKDNNNNQYTINKIIPEQHSRQRQHVQQQHLQQQQQQHLQQQQHQRQQQQQQREEESESEREAEPDREQQLLHQKPKDVITIKQLPLAGSNNNNINNNINNNNNNNNIMEDPMADT
# B2: snf (protein)
# chain: MEMLPNQTIYINNLNEKIKKEELKKSLYAIFSQFGQILDIVALKTLKMRGQAFVIFKEIGSASNALRTMQGFPFYDKPMQIAYSKSDSDIVAKIKGTFKERPKKVKPPKPAPGTDEKKDKKKKPSSAENSNPNAQTEQPPNQILFLTNLPEETNEMMLSMLFNQFPGFKEVRLVPNRHDIAFVEFTTELQSNAAKEALQGFKITPTHAMKITFAKK
# B3: grk (protein)
# chain: MMQIPFTRIFKVIFVLSTIVAVTDCCSSRILLLREHTLKIVQHQHSHMHEHAHELQQQIQETAVELLNRLELQRKQLEASAQEEADQLHPDTDPNPDSGGQLPNADDSIAADPEQDGIILGSSTDTWLASESSTPITDSETVTTPETVTHTGEPPPDPSSSSTPDSTTPSPNDKETEIQMLPCSEAYNTSFCLNGGHCFQHPMVNNTVFHSCLCVNDYDGERCAYKSWNGDYIYSPPTAQRKVRMAHIVFSFPVLLMLSSLYVLFAAVFMLRNVPDYRRKQQQLHLHKQRFFVRC
# B4: meigo (protein)
# chain: MNLPERSRFVIYAVGIFVCYFLYGIVQEKLTRGRYGEEVQTDGSVGERFTYALALVWVQCLCNYVFAKVLLTIRPQKEDTTNAGSYVACSLTYLLAMVSTNMAMRWVPYPTAVVGKSAKPIPVMILGVLIGRKSYSWTRYACVLTIVLGVILFMYKEGKVSNLPAETTLLGEVLLFLSLSMDGLTGAVQERIRAASAPSGQQMMRAMNFWSTLMLGVAMVFTGEAKEFMYFTIRHPEAWTHLSLIAVCGVLGQFFIFLMVASFGPLACSVVTTTRKFFTVLCSVLLFGNVLIARQWLGAVLVFAALFVDMLYGKKAPLATAKKPPVEGKLSEEKKLNS
# B5: Tcs3 (protein)
# chain: MVCALGIEGSANKIGIGIIRDGKVLANVRRTYITPPGEGFLPKETAKHHREAILGLVESSLKEAQLKSSDLDVICYTKGPGMAPPLLVGAIVARTLSLLWNIPLLGVNHCIGHIEMGRLITGAQNPTVLYVSGGNTQVIAYSNKRYRIFGETIDIAVGNCLDRFARIIKLSNDPSPGYNIEQLAKSSNRYIKLPYVVKGMDVSFSGILSYIEDLAEPGKRQNKRKKPQEEEVNNYSQADLCYSLQETIFAMLVEITERAMAHCGSNEVLIVGGVGCNERLQEMMRIMCEERGGKLFATDERYCIDNGLMIAHAGAEMFRSGTRMPFEESYVTQRFRTDEVLVSWRDD
# B6: CtsF (protein)
# chain: MRLFAAATVALVLLLGQAAGEELAEERAGQAQGDAESTESSETTTDQAVSEPPITLVHVLNPGEREYLSPNLIGVQNIAMTFLPLSMNFVNIIDAFREITAGVRYEILLNALDTKAIQPAEADIVCRLVILEKPWLRTQWGDKHRELVTSNCTDPAVNSVAGDPAEKARLLNEKYVHRSRRSANDILGRHKPYDEEAAKAQLQKSLDKLTAGEGPHYKIVKVYSASRQVDSGILTRIDADLIDGSEEQHRCIVDIWTKVWVRKDEHEITFKCRNQPVVQARHTRSVEWAEKKTHKKHSHRFDKVDHLFYKFQVRFGRRYVSTAERQMRLRIFRQNLKTIEELNANEMGSAKYGITEFADMTSSEYKERTGLWQRDEAKATGGSAAVVPAYHGELPKEFDWRQKDAVTQVKNQGSCGSCWAFSVTGNIEGLYAVKTGELKEFSEQELLDCDTTDSACNGGLMDNAYKAIKDIGGLEYEAEYPYKAKKNQCHFNRTLSHVQVAGFVDLPKGNETAMQEWLLANGPISIGINANAMQFYRGGVSHPWKALCSKKNLDHGVLVVGYGVSDYPNFHKTLPYWIVKNSWGPRWGEQGYYRVYRGDNTCGVSEMATSAVLA
# B7: grass (protein)
# chain: MMIASSLAVLYGIAIVSSMGVQSARADYADDCTTPDGDQGQCMPFSSCRTIEERLTEAQKAGQKVPADYASYLQKALCGEFNGVRHFCCPSANIQHNSKVMSLFKDENFDCGNFLSQRVSNGYEVKLSSRPWMALLRYQQFGESRFLCGGAMISERYILTAAHCVHGLQNDLYEIRLGEHRISTEEDCRQQGRKKKCAPPVVNVGIEKHLIHEKYDARHIMHDIALLKLNRSVPFQKHIKPICLPITDELKEKAEQISTYFVTGWGTTENGSSSDVLLQANVPLQPRSACSQAYRRAVPLSQLCVGGGDLQDSCKGDSGGPLQAPAQYLGEYAPKMVEFGIVSQGVVTCGQISLPGLYTNVGEYVQWITDTMASNGL
# B8: Surf4 (protein)
# chain: MSIPNEYIAKTEDVAEQVIKRGKNVLPTVARLCLIATFFEDGLRMYIQWNEQREYMDMSWGCGKFLATVFVLVNLLGQLGGCGMVMARFKVDIAVGLLFFIVVLQTVAYSILWDFQFLLRNFALIGALLLVLAEARIEGRSLFAGVPSMGENKPKNFMQLAGRILLAFMFITLIRFELSVWQVIQDIIGSILMVLVVLGYKTKLSALILVALLTILNLYHNAWWTIPSYKPLRDFLKYDFFQTLSVIGGLLMIVSLGPGGVSMDEHKKKW
# B9: TfIIA-S-2 (protein)
# chain: MNYQHYRATTLGRTLQDTLDEMMERGDITKKIANLVLLRYDKSISTALKDHGTSNMSFTAERLETFRCCDNVWTLILKDAEFREDQHSLKVDVVKIVACLGTDNGNE
# B10: CG7639 (protein)
# chain: MPKSGRDGGASKDSKYDLSKISARVDRVNVSGLLRTHNDYVMRAADGLFKASNFQDLMLEAMSTKSYLHELGIFKDVSVHIDVSRGADASPQGYEVTFKGNEMSRMMGSAGTEIGQNEGSLRTELTIPNILGRGENISLQGSYSSTRANDLQLKFWKPFFHTRFKENRPEMSFSIFRQTDRFDISSFQTTNIGYLVDFSAHTMVGVDLTHSLQYENAIRDVGLLNKSVPFAIRDHCGPKLASLLRYSVVYDNRDGNVFPTRGIYLKSVNEYCGLGGNVAYTSSTAHGELNVPLFAGLVAQFCARVGVVKETKNTTQLPISSLFYCGGPLTLRGFKFGGAGPVVESTPIGAQSFWCTGAHLWAPLPFAGVFKNLASHFRMHFFYNIGNNNSFSTENMRSAFGMGLAVKLAERARIELNYCVPVRHQDTDRILNGFQFGIGYEFV
# B11: CG3792 (protein)
# chain: MTDLIRQGALFLMSEKCYDNYFLYHNFLDVPCFKALLSKGLGLAIIAGSVLVKVPQVLKILNSKSGEGINIVGVVLDLLAISFHLSYNFMHGYPFSAWGDSTFLAIQTVTIAVLVLFFNGRKAQSGLFLVGYVVLMYVLNSGLTPMSVLFTIQSCNIPILLVGKLSQAYTNYQAGSTGQLSAATVIMMFAGSVARIFTSIQETGDFMIILTFIASTFANSVILGQLIYYWNKPAGVKVKDSKAKKPKTKKDD
# B12: Mlp84B (protein)
# chain: MPSFQPIEAPKCPRCGKSVYAAEERLAGGYVFHKNCFKCGMCNKSLDSTNCTEHERELYCKTCHGRKFGPKGYGFGTGAGTLSMDNGSQFLRENGDVPSVRNGARLEPRAIARAPEGEGCPRCGGYVYAAEQMLARGRSWHKECFKCGTCKKGLDSILCCEAPDKNIYCKGCYAKKFGPKGYGYGQGGGALQSDCYAHDDGAPQIRAAIDVDKIQARPGEGCPRCGGVVYAAEQKLSKGREWHKKCFNCKDCHKTLDSINASDGPDRDVYCRTCYGKKWGPHGYGFACGSGFLQTDGLTEDQISANRPFYNPDTTSIKARDGEGCPRCGGAVFAAEQQLSKGKVWHKKCYNCADCHRPLDSVLACDGPDGDIHCRACYGKLFGPKGFGYGHAPTLVSTSGESTIQFPDGRPLAGPKTSGGCPRCGFAVFAAEQMISKTRIWHKRCFYCSDCRKSLDSTNLNDGPDGDIYCRACYGRNFGPKGVGYGLGAGALTTF
# B13: sd (protein)
# chain: MKNITSSSTCSTGLLQLQNNLSCSELEVAEKTEQQAVGPGTIPSPWTPVNAGPPGALGSADTNGSMVDSKNLDVGDMSDDEKDLSSADAEGVWSPDIEQSFQEALSIYPPCGRRKIILSDEGKMYGRNELIARYIKLRTGKTRTRKQVSSHIQVLARRKLREIQAKIKVQFWQPGLQPSTSQDFYDYSIKPFPQPPYPAGKTSTAVSGDETGIPPSQLPWEGRAIATHKFRLLEFTAFMEIQRDEIYHRHLFVQLGGKPSFSDPLLETVDIRQIFDKFPEKSGGLKDLYEKGPQNAFYLVKCWADLNTDLTTGSETGDFYGVTSQYESNENVVLVCSTIVCSFGKQVVEKVESEYSRLENNRYVYRIQRSPMCEYMINFIQKLKNLPERYMMNSVLENFTILQVMRARETQETLLCIAYVFEVAAQNSGTTHHIYRLIKE
# B14: RpS19b (protein)
# chain: MPGVTVKEIDQHVLTKNMAAFLKKSGKIFVPEQAVYMKTGKFKETAPTDDDWFYTRCASIMRHLYLRSPAGVGAFTKVYSGRKRNGVRPSKHCRSSDGCIRKALQALEAANMVERHPDGGRKLTPQGQRNLDRIANKIVAKQRERSAPVSMIITT
# B15: RpS3 (protein)
# chain: MNANLPISKKRKFVSDGIFKAELNEFLTRELAEDGYSGVEVRVTPSRTEIIIMATKTQQVLGEKGRRIRELTAMVQKRFNFETGRIELYAEKVAARGLCAIAQAESLRYKLTGGLAVRRACYGVLRYIMESGAKGCEVVVSGKLRGQRAKSMKFVDGLMIHSGDPCNDYVETATRHVLLRQGVLGIKVKVMLPYDPKNKIGPKKPLPDNVSVVEPKEEKIYETPETEYKIPPPSKPLDDLSEAKVL
# What was measured:
# Experiment in all cases: MAPPIT interaction score (arbitrary units); higher = stronger binary interaction signal, active = hit call of the paper;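 active = MAPPIT score above the 99th percentile of random reference set scores in the same batch; inactive = at or below it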
# Tsp96F = conditions: MAPPIT configuration: N-C; pair source set: screen_3
# ninaD = conditions: MAPPIT configuration: N-C; pair source set: screen_3
# THG = conditions: MAPPIT configuration: N-N; pair source set: screen_2
# Tom20 = conditions: MAPPIT configuration: N-N; pair source set: DPIM
# Tim17b2 = conditions: MAPPIT configuration: N-C
# Tcs6 = conditions: MAPPIT configuration: N-N; pair source set: screen_2
# Taf12 = conditions: MAPPIT configuration: N-N; pair source set: Curagen_low_conf
# Syp = conditions: MAPPIT configuration: N-N; pair source set: DPIM
# Tsp74F = conditions: MAPPIT configuration: N-C; pair source set: screen_3
# TfIIA-L = conditions: MAPPIT configuration: N-N; pair source set: screen_2
# Trxr1 = conditions: MAPPIT configuration: N-N; pair source set: Finley_Y2H
# Traf-like = conditions: MAPPIT configuration: N-N; pair source set: Curagen_low_conf
# Tgi = conditions: MAPPIT configuration: N-N; pair source set: Lit-BM-16
# yki = conditions: MAPPIT configuration: N-N; pair source set: Lit-BM-16
# Tm1 = conditions: MAPPIT configuration: N-N; pair source set: Curagen_high_conf
# TwdlW = conditions: MAPPIT configuration: N-N; pair source set: Lit-BS-16
# 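Further: HEK293T cells with Epo stimulation, STAT-responsive firefly luciferase reporter, fold induction versus unstimulated cells divided by the larger fold induction of two negative controls lacking either bait or prey.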
binder,measurement,setting,value
B1,MAPPIT interaction score,Tsp96F,-0.524 (inactive)
same,MAPPIT interaction score,ninaD,0.243 (inactive)
B2,MAPPIT interaction score,THG,0.333 (inactive)
B3,MAPPIT interaction score,Tom20,0.109 (inactive)
B4,MAPPIT interaction score,Tim17b2; pair source set: screen_4,-0.125 (inactive)
B5,MAPPIT interaction score,Tcs6,1.93 (inactive)
B6,MAPPIT interaction score,Taf12,0.31 (inactive)
B7,MAPPIT interaction score,Syp,-0.0477 (inactive)
B8,MAPPIT interaction score,Tsp74F,-0.232 (inactive)
B9,MAPPIT interaction score,TfIIA-L,3.17 ± 3.8
B10,MAPPIT interaction score,Trxr1,-0.0261 (inactive)
B11,MAPPIT interaction score,Tim17b2; pair source set: screen_3,-0.183 (inactive)
B12,MAPPIT interaction score,Traf-like,-0.422 (inactive)
B13,MAPPIT interaction score,Tgi,0.163 (inactive)
same,MAPPIT interaction score,yki,0.822 (inactive)
B14,MAPPIT interaction score,Tm1,0.314 (inactive)
B15,MAPPIT interaction score,TwdlW,-0.331 (inactive)
